Assay results published in PubChem BioAssay (NCI).
The panel holds about 83,000 compounds, 20% with a hit somewhere; the sample as a whole holds those more often.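 Negative percent growth values reflect cell death: -40 means 40% of the cells present at the start died, and -100 means all died.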 Calls of active or inactive are those of the source.

tested on: OVCAR-8 ovarian; test: NCI-60 one-dose screen, 48 h (100 = growth as untreated, 0 = no growth, -100 = all killed); details: 10 µM unless noted
Procedure: Growth inhibition of the OVCAR-8 human tumor cell line is measured as a screen for anti-cancer activity. Cells are grown in 96 well plates and exposed to the test compound for 48 hours. Compounds are tested at a single concentration, which is 10^-5 M for most compounds. The reported endpoint is percent growth (GI% or GIPRCNT), where numbers from 0 - 100% represent growth inhibition, and numbers from -100% - 0 represent cell death. For example, a value of 40 represents 60% growth inhibition. A value of 0 means no net growth occurred over the course of the experiment. A value of -40 indicates 40% of cells at the beginning of the experiment died by the end of the experiment. A value of -100 means all cells are dead at the end of the experiment.
NCI-60 Human Tumor Cell Lines Screen was performed using the standard one-dose NCI protocol, which is described in more detail at https://dtp.cancer.gov/discovery_development/nci-60/default.htm.
Compounds with GIPRCNT values below 10 were considered active. Activity score was based on GIPRCNT using the following formula: […]
Score is 0 for GIPRCNT values of 100 or above, 50 for GIPRCNT values of 0, and 100 for GIPRCNT values of -100.

Row | SMILES | growth
1 | CNS(=O)(=O)c1n[nH]nc1-c1cc(C(C)(C)C)c(O)c(C(C)(C)C)c1 | 100% (inactive)
2 | C#CCOc1nc(C)cc(C)c1C#N | 102% (inactive)
3 | COc1cc(C(=O)/C=C/c2c(C(F)(F)F)nc3sccn23)cc(OC)c1OC | 12.2% (inactive)
4 | CC(C)(C)CC(C)(C)Nc1c(-c2ccncc2)nc2cnccn12 | 95.6% (inactive)
5 | Cc1c(C(=O)N[C@@H](Cc2ccccc2)C(=O)C(=O)NCCc2ccccc2)[nH]c2ccccc2c1=O | 98.6% (inactive)
6 | NC(N)=Nc1nc2ccccc2n2c1nc1ccccc12 | 25.5% (inactive)
7 | COc1nc2c(c(=O)n1C)CN(c1ccccc1)C(=O)CN2C | 47.4% [100 µM] (inactive)
8 | CNC(=O)NCC1OC(n2cnc3c(NC(=O)Nc4ccccc4)ncnc32)C(O[Si](C)(C)C(C)(C)C)C1CC(=O)N(C)OC (stereo not given) | 20.4% (inactive)
9 | COc1ccc(Cl)cc1NC(=O)C(Br)C(Br)C(=O)O (stereo not given) | 45.3% (inactive)
10 | CNc1ccc(NC)c2c1C(=O)c1ccccc1C2=O | 71.5% (inactive)
11 | COc1cc(-c2nc(N3CCN(C)CC3)c3ccccc3n2)cc(OC)c1OC | 75.7% (inactive)
12 | Cc1cccc(Cc2cnc(NC(=O)/C=C/c3ccco3)s2)c1 | 13.7% (inactive)
13 | CCN(CC)c1ccc(C(=O)c2ccc(N(CC)CC)cc2)cc1 | 32.2% (inactive)
14 | Fc1cnc(NC2CC2)nc1-c1cnc2ccc(N3CCOCC3)cn12 | 9.65% (active)
15 | N[C@@H](CCCCNCC(=O)O)C(=O)O | 105% (inactive)
16 | C=C(C)[C@@H]1CC[C@]2(C(=O)NC3CCCCC3)CC[C@]3(C)[C@H](CC[C@@H]4[C@@]5(C)CCCNC(C)(C)[C@@H]5CC[C@]43C)[C@@H]12 | -16.7% (active)
17 | O=C(Nc1cccc(C(F)(F)F)c1)Nc1cccc(C(F)(F)F)c1 | 4.98% (active)
18 | CS(=O)(=O)c1ccc(Nc2nc(N[C@H]3CCCC[C@H]3N)nc3cc[nH]c(=O)c23)cc1 | 13.6% (inactive)
19 | COC(=O)[C@]12CC[C@@H](C)[C@H](C)[C@@H]1C1=CC[C@@H]3[C@@]4(C)C(C=O)=C[C@@](C)(COC(C)=O)C4=CC[C@@]3(C)[C@]1(C)CC2 | 13.2% (inactive)
20 | Cc1ccc(-c2c(-c3ccccc3)c(=O)oc3ccc(C)cc23)cc1 | 93.9% (inactive)

Row | SMILES | growth
21 | N#Cc1nc2c(S(=O)(=O)c3ccc(Cl)cc3)c(N)n(Nc3cccc(Cl)c3)c2nc1C#N | 24% (inactive)
22 | COc1cc(-c2n/c(=C\c3c(O)[nH]c4ccc(Cl)cc34)cc3c2=Nc2ccccc2-3)cc(OC)c1OC | 3.95% (active)
23 | Cn1ccc2c(c1=O)C(=O)c1nccc3c1c-2nc1ccccc13 | -58.5% (active)
24 | COc1cc2c(cc1-c1c(C)noc1C)ncc1nc(C3CCC(F)(F)CC3)n(C3CCC(OC(F)F)CC3)c12 (stereo not given) | 65.2% (inactive)
25 | CC(=O)N1N=C(c2ccc(Nc3nc(Nc4ccc(F)cc4)nc(Nc4ccc(F)cc4)n3)cc2)CC1c1cccc([N+](=O)[O-])c1 (stereo not given) | 91.6% (inactive)
26 | Fc1ccc(CNc2c3ccccc3nc3ccccc23)cc1F | 32.1% (inactive)
27 | N#C/C(=C/C=C/c1cccc(Cl)c1)S(=O)c1ccccc1 (stereo not given) | -2.48% (active)
28 | Cc1cc(NCc2cc(Nc3ccnc4cc(Cl)ccc34)ccc2F)nc(N2CCN(c3ccccc3)CC2)n1 | 58.8% (inactive)
29 | Cc1ccc(NS(=O)(=O)c2ccc3c(c2)C2OCCC2C(c2ccc(C(=O)C(C)C)cc2)N3)cc1C (stereo not given) | 58.1% (inactive)
30 | N#Cc1c(-c2cccc(Cl)c2)cc(-c2cccc(Cl)c2)[nH]c1=O | 87.3% (inactive)
31 | Cc1ccc(S(=O)(=O)Oc2cc(OS(=O)(=O)c3ccc(C)cc3)cc(OS(=O)(=O)c3ccc(C)cc3)c2)cc1 | 107% (inactive)
32 | c1ccc2cc3nc4cc5ccccc5cc4nc3cc2c1 | 84.8% (inactive)
33 | CCc1ccccc1-n1c(-c2ccc(Cl)cc2)cc(-c2ccc(OC)cc2)c(C#N)c1=O | 102% (inactive)
34 | O=S(=O)(NCCCNc1cc(-c2c(-c3cccc(O)c3)nc3sccn23)ccn1)c1cccc(Cl)c1 | 17.1% (inactive)
35 | CC(=O)n1c(-c2ccc(Cl)cc2)nc2c(c1=O)C(c1ccc(Cl)cc1)c1sc3c(Cl)cccc3c1O2 (stereo not given) | -31.5% (active)
36 | Nc1ccc2c(c1)c(N)nn2C(=O)Nc1ccc(Cc2ccccc2)cc1 | 83.5% (inactive)
37 | O=C1/C(=C\c2cccnc2)SC(=S)N1CCc1ccc(O)cc1 | 62.6% (inactive)
38 | CCN(CC)S(=O)(=O)c1cccc(-c2ccc3c(NC(=O)C4CC4)n[nH]c3c2)c1 | 14.7% [6.25 µM] (inactive)
39 | O=C(NC(CSSCC(NC(=O)c1ccccc1)C(=O)O)C(=O)O)c1ccccc1 (stereo not given) | 104% (inactive)
40 | O=C(CSc1nnc(-c2ccc(NC(=O)c3cccnc3)cc2)o1)Nc1cccc(Br)c1 | 88.7% (inactive)
